In PubChem BioAssay AID1159580 (chemical genetic matrix, 2015):
About 2,000 (36%) of roughly 5,500 compounds were called active. Not shown: some 18% with an inconclusive outcome. Rule as the data show it: active = normalized growth mostly below about 0.91 (no sharp cut-off); inconclusive = no clear call, values can overlap the other calls; inactive = mostly above about 0.92. This is one part of the list.

Assay: chemical genetic growth profiling, strain panel (AID 1159580);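 also: tested at 20 µM; growth read once vehicle control cultures reached saturation at 30 °C; 1 = growth at the plate median or of vehicle wells; lower values mean less growth of the strain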
Details: S. cerevisiae deletion strains, growth OD

Measured: normalized growth

COc1cc2c(cc1OC)[C@@H]1C(=O)c3ccc(O)c(CC=C(C)C)c3O[C@@H]1CO2
active: locus YAL021C, strain ccr4, active compounds read low 1.12 [resistant] | locus YBR279W, strain paf1, active compounds read low 1.12 [resistant] | locus YJL129C, strain trk1, active compounds read low 1.17 [resistant] | locus YJL187C, strain SWE1, active compounds read low 1.1 [resistant] | locus YLL041C, strain sdh2, active compounds read low 1.09 [resistant] | locus YOR106W, strain vam3, active compounds read low 1.13 [resistant] | locus YPL240C, strain hsp82, active compounds read low 1.11 [resistant]
inactive: locus YAL026C, strain drs2, active compounds read low 1.01 | locus YAL030W, strain snc1, active compounds read low 1.03 | locus YBL061C, strain skt5, active compounds read low 0.958 | locus YBR009C, strain hhf1, active compounds read low 1.03 | locus YBR021W, strain FUR4, active compounds read low 0.989 | locus YBR023C, strain chs3, active compounds read low 0.987 | locus YBR171W, strain sec66, active compounds read low 0.998 | locus YBR229C, strain ROT2, active compounds read low 0.986 | locus YBR231C, strain swc5, active compounds read low 1.01 | locus YCL011C, strain gbp2, active compounds read low 1.06 | locus YCL016C, strain dcc1, active compounds read low 0.965 | locus YCL029C, strain bik1, active compounds read low 0.984 | locus YCL061C, strain MRC1, active compounds read low 0.985 | locus YCL069W, strain vba3, active compounds read low 1 | locus YCR088W, strain abp1, active compounds read low 1 | locus YDL005C, strain med2, active compounds read low 1.05 | locus YDL035C, strain GPR1, active compounds read low 1.02 | locus YDL040C, strain nat1, active compounds read low 0.975 | locus YDL074C, strain BRE1, active compounds read low 0.961 | locus YDL101C, strain DUN1, active compounds read low 0.969 | locus YDL134C, strain PPH21, active compounds read low 0.967 | locus YDL185W, strain tfp1, active compounds read low 0.974 | locus YDL192W, strain arf1, active compounds read low 1.03 | locus YDR001C, strain nth1, active compounds read low 1.01 | locus YDR069C, strain doa4, active compounds read low 1.08 | locus YDR101C, strain arx1, active compounds read low 1.05 | locus YDR137W, strain rgp1, active compounds read low 1.02 | locus YDR159W, strain sac3, active compounds read low 1.07 | locus YDR162C, strain NBP2, active compounds read low 0.978 | locus YDR195W, strain ref2 0.963 | locus YDR297W, strain sur2, active compounds read low 1.05 | locus YDR318W, strain mcm21, active compounds read low 1.01 | locus YDR334W, strain swr1, active compounds read low 1 | locus YDR335W, strain msn5, active compounds read low 1.02 | locus YDR388W, active compounds read low 0.982 | locus YDR392W, strain spt3, active compounds read low 0.91 | locus YDR502C, strain sam2, active compounds read low 0.971 | locus YEL003W, strain gim4, active compounds read low 1.03 | locus YEL037C, strain rad23, active compounds read low 1.03 | locus YEL061C, strain CIN8 (second series), active compounds read low 1.06 | locus YEL061C, strain CIN8, active compounds read low 0.992 | locus YER015W, strain faa2, active compounds read low 1.01 | locus YER016W, strain bim1, active compounds read low 1.07 | locus YER110C, active compounds read low 0.966 | locus YER111C, strain swi4, active compounds read low 1.02 | locus YER155C, strain BEM2 (second series), active compounds read low 0.979 | locus YER155C, strain BEM2, active compounds read low 0.982 | locus YER167W, strain BCK2, active compounds read low 0.998 | locus YFR010W, strain ubp6, active compounds read low 1.01 | locus YGL078C, strain dbp3, active compounds read low 1.02 | locus YGL086W, strain mad1, active compounds read low 1.02 | locus YGL167C, strain pmr1, active compounds read low 0.988 | locus YGL173C, strain kem1, active compounds read low 1.01 | locus YGL227W, strain vid30, active compounds read low 0.997 | locus YGL240W, strain doc1, active compounds read low 1.03 | locus YGL248W, strain PDE1, active compounds read low 0.932 | locus YGL253W, strain hxk2, active compounds read low 1.02 | locus YGR078C, strain PAC10, active compounds read low 0.975 | locus YGR135W, strain pre9, active compounds read low 0.952 | locus YGR229C, strain SMI1, active compounds read low 1.19 | locus YGR252W, strain gcn5, active compounds read low 0.999 | locus YHR013C, strain ard1, active compounds read low 1.02 | locus YHR027C, strain rpn1, active compounds read low 1.03 | locus YHR030C, strain SLT2, active compounds read low 0.994 | locus YHR079C, strain IRE1 (second series), active compounds read low 1 | locus YHR094C, strain hxt1, active compounds read low 0.988 | locus YHR129C, strain ARP1, active compounds read low 0.984 | locus YHR142W, strain chs7, active compounds read low 1.02 | locus YHR200W, strain rpn10, active compounds read low 1 | locus YIL066C, strain RNR3, active compounds read low 0.981 | locus YIL073C, strain SPO22, active compounds read low 0.913 | locus YIL125W, strain kgd1, active compounds read low 0.994 | locus YIR030C, strain dcg1, active compounds read low 0.981 | locus YJL092W, strain hpr5, active compounds read low 1 | locus YJL095W, strain BCK1 (second series), active compounds read low 1.02 | locus YJL095W, strain BCK1, active compounds read low 0.953 | locus YJL115W, strain asf1, active compounds read low 1.06 | locus YJL134W, strain LCB3, active compounds read low 0.978 | locus YJL154C, strain vps35, active compounds read low 1.01 | locus YJL164C, strain tpk1, active compounds read low 1.02 | locus YJL166W, strain qcr8, active compounds read low 1.06 | locus YJL168C, strain set2, active compounds read low 0.979 | locus YJL187C, strain SWE1 (second series), active compounds read low 0.951 | locus YJR043C, strain POL32, active compounds read low 1.05 | locus YKL009W, strain mrt4, active compounds read low 0.93 | locus YKL068W, active compounds read low 0.969 | locus YKL085W, strain MDH1 (second series), active compounds read low 0.963 | locus YKL085W, strain MDH1, active compounds read low 0.963 | locus YKL160W, strain elf1, active compounds read low 1.02 | locus YKR001C, strain vps1, active compounds read low 1.02 | locus YKR026C, strain gcn3, active compounds read low 1 | locus YKR091W, strain srl3, active compounds read low 1.03 | locus YLL001W, strain dnm1, active compounds read low 1 | locus YLL026W, active compounds read low 1.03 | locus YLR027C, strain aat2, active compounds read low 1.07 | locus YLR039C, strain RIC1, active compounds read low 0.925 | locus YLR058C, strain SHM2, active compounds read low 0.98 | locus YLR102C, strain apc9, active compounds read low 0.991 | locus YLR221C, strain rsa3, active compounds read low 1.04 | locus YLR258W, strain gsy2, active compounds read low 1.06 | locus YLR262C, strain YPT6 (second series), active compounds read low 0.97 | locus YLR262C, strain YPT6, active compounds read low 0.906 | locus YLR268W, strain sec22, active compounds read low 1.02 | locus YLR320W, strain mms22, active compounds read low 0.961 | locus YLR330W, strain CHS5, active compounds read low 0.99 | locus YLR342W, strain FKS1 (second series), active compounds read low 1.06 | locus YLR342W, strain FKS1, active compounds read low 1.02 | locus YLR357W, strain rsc2, active compounds read low 1.05 | locus YLR370C, strain arc18, active compounds read low 1 | locus YLR371W, strain rom2, active compounds read low 1.02 | locus YLR384C, strain iki3, active compounds read low 0.971 | locus YLR418C, strain cdc73, active compounds read low 1 | locus YML016C, strain PPZ1, active compounds read low 1 | locus YML032C, strain rad52, active compounds read low 1.01 | locus YML120C, strain ndi1, active compounds read low 0.976 | locus YML124C, strain tub3, active compounds read low 0.989 | locus YMR058W, strain fet3, active compounds read low 1 | locus YMR078C, strain ctf18, active compounds read low 1.01 | locus YMR125W, strain sto1, active compounds read low 1.01 | locus YMR129W, active compounds read low 1.01 | locus YMR205C, strain PFK2, active compounds read low 1.02 | locus YMR223W, strain ubp8, active compounds read low 0.995 | locus YMR231W, strain pep5, active compounds read low 0.959 | locus YMR307W, strain GAS1, active compounds read low 1.1 | locus YNL067W, strain RPL9B, active compounds read low 0.958 | locus YNL071W, strain lat1, active compounds read low 1.02 | locus YNL128W, strain TEP1, active compounds read low 0.966 | locus YNL209W, strain ssb2, active compounds read low 1.05 | locus YNL233W, strain BNI4, active compounds read low 0.947 | locus YNL248C, strain rpa49, active compounds read low 1.01 | locus YNL250W, strain rad50, active compounds read low 0.923 | locus YNL271C, strain bni1, active compounds read low 1 | locus YNL298W, strain CLA4, active compounds read low 0.959 | locus YNL307C, strain MCK1, active compounds read low 0.967 | locus YNL322C, strain KRE1 (second series), active compounds read low 1.04 | locus YNL322C, strain KRE1, active compounds read low 0.985 | locus YNR049C, strain mso1, active compounds read low 0.999 | locus YNR052C, strain pop2, active compounds read low 0.986 | locus YOL012C, strain htz1 0.715 | locus YOL147C, strain pex11, active compounds read low 0.987 | locus YOR001W, strain rrp6, active compounds read low 1.05 | locus YOR061W, strain CKA2, active compounds read low 0.99 | locus YOR069W, strain VPS5, active compounds read low 0.98 | locus YOR070C, strain gyp1, active compounds read low 1.02 | locus YOR080W, strain dia2, active compounds read low 1.07 | locus YOR083W, strain WHI5, active compounds read low 1 | locus YOR136W, strain idh2, active compounds read low 0.98 | locus YOR144C, strain elg1, active compounds read low 0.993 | locus YOR184W, strain ser1, active compounds read low 1.08 | locus YOR265W, strain rbl2, active compounds read low 1 | locus YOR270C, strain vph1, active compounds read low 0.971 | locus YOR290C, strain snf2, active compounds read low 1.01 | locus YOR316C, strain cot1, active compounds read low 0.966 | locus YPL051W, strain arl3, active compounds read low 1 | locus YPL055C, strain LGE1, active compounds read low 1.01 | locus YPL078C, strain atp4, active compounds read low 1.01 | locus YPL106C, strain sse1, active compounds read low 1.11 | locus YPR119W, strain clb2, active compounds read low 0.986 | locus YPR141C, strain kar3, active compounds read low 1.01 | locus YPR163C, strain tif3, active compounds read low 1.01 | locus YPR167C, strain met16, active compounds read low 0.987 | strain wtn01, active compounds read low 1.04
